Data taken from PubChem BioAssay AID720723 (Molecular Libraries Program, Specialized Chemistry Center, …, 2013).
The source made the active and inactive calls. The limit is not given here; nearly all actives have IC50 up to about 87 µM.

Experiment: rhodamine 123 fluorescence quenching, dose response, artefact control for mitochondrial permeability transition pore inhibitor project, biochemical, dry powder samples (AID 720723)
Settings: Rhodamine 123 fluorescence quenching counterscreen, cell-free
With `CC(C)(C)c1ccccc1OCCCCCNCCO` the IC50 was 42.8 µM (active). In the case of `COc1ccc(-n2cc(CNC3CCN(C)CC3)c(-c3cccc(F)c3)n2)cc1`, the IC50 was > 100 µM (inactive). In the case of `Cc1ccc2nc(N(CCCN(C)C)C(=O)CCc3ccccc3)sc2c1`, the IC50 was 34.1 µM (active). In the case of `CCN(CC)CCCN=Cc1c(O)n(Cc2ccccc2)c(=O)c2ccccc12`, the IC50 was > 100 µM (inactive). With `COc1cc(NC(=O)c2cc(-c3cccc(O)c3)on2)cc(OC)c1OC` the IC50 was > 100 µM (inactive). For `COc1ccc(C)c2sc(N(CCCN(C)C)C(=O)CS(=O)(=O)c3ccc(F)cc3)nc12`, the IC50 was 87.8 µM (active). In the case of `CCOC(=O)N1CCN(S(=O)(=O)c2ccc(C(=O)N(CCCN(C)C)c3nc4c(C)c(C)ccc4s3)cc2)CC1`, the IC50 was 56.8 µM (active).
